# According to PubChem BioAssay (EPA / NIEHS):
# The source made the active and inactive calls. Rule for the calls: active = hit-call score of the fitted dose curve at least 0.9, where 1 is the maximum; inactive = score below 0.9.
# Read-out: cysteine-aspartic acid protease (CASP8), CASP8 (gene 841)
# Test: LTEA_HepaRG_CASP8: Life Technologies and Expression Analysis (LTEA) Assay for cysteine-aspartic acid protease (CASP8) using HepaRG (AID 2283480)
# Conditions: mRNA level, 48 h; actives raise or lower the signal
# Method in brief: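 Differentiated HepaRG cells in serum-free induction medium, 48 h exposure, eight-point half-log series from 100 uM in 0.5% DMSO, duplicates. CASP8 mRNA by qRT-PCR, normalized to ACTB, GAPDH, POLR2A; bidirectional fit versus DMSO.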
Structure (SMILES),outcome,AC50
C[C@]12C=CC(=O)C=C1CC[C@H]1[C@@H]3C[C@@H](O)[C@](O)(C(=O)CO)[C@@]3(C)C[C@H](O)[C@@]12F,inactive,–
O=C(O)c1ccc2c(c1)nc(C(=O)NC1CCN(C3CC3)CC1)n2Cc1cc(-c2ccc(Cl)s2)on1,inactive,–
O=S1(=O)CCCO1,inactive,–
Cn1c(=O)c2[nH]cnc2n(C)c1=O,inactive,–
CC(C)c1nnc2ccc(-c3ocnc3-c3cc(F)ccc3F)cn12,inactive,–
CCCCCOC(C)=O,inactive,–
NC(N)=O,inactive,–
OCC(CO)(CO)CO,inactive,–
CC[C@H](C)C(=O)O[C@H]1C[C@H](O)C=C2C=C[C@H](C)[C@H](CC[C@@H](O)C[C@@H](O)CC(=O)O)[C@H]21,inactive,–
c1ccc2ncccc2c1,inactive,–
O=C(NO)C1(NS(=O)(=O)c2ccc(Oc3ccc(F)cc3)cc2)CCOCC1,inactive,–
CCCc1ccccc1,inactive,–
CC(C)CC(C)O (stereo unspecified),inactive,–
CCCCC(CC)C(=O)OCCOCCOCCOC(=O)C(CC)CCCC (stereo unspecified),inactive,–
O=C(O)[C@H](O)[C@@H](O)C(=O)O,inactive,–
Cc1ccc(S(=O)(=O)NC(=O)NN2CCCCCC2)cc1,inactive,–
CCCCCCCCCCCCCCCCOS(=O)(=O)O,inactive,–

Structure (SMILES),outcome,AC50
C[C@@H](Oc1ccc(CNC(=O)c2cccnc2Oc2ccc3c(c2)OCO3)c(F)c1)C(=O)O,inactive,–
Cn1cc[nH]c1=S,inactive,–
CCCCCCCC/C=C\CCCCCCCC(=O)OC[C@@H](O)[C@H]1OC[C@H](O)[C@H]1O,inactive,–
COc1cc2c(c(OC)c1OC)-c1ccc(OC)c(=O)cc1[C@@H](NC(C)=O)CC2,inactive,–
Cc1nccn1-c1ccc(Sc2cccc(C3(C(N)=O)CCOCC3)c2)cc1,–,28.1 µM (active)
OC[C@H]1O[C@@](CO)(O[C@H]2O[C@H](CO)[C@@H](O)[C@H](O)[C@H]2O)[C@@H](O)[C@@H]1O,inactive,–
Nc1ccn([C@@H]2O[C@H](CO)[C@@H](O)[C@@H]2O)c(=O)n1,inactive,–
OCCOCCOCCO,inactive,–
CCCOc1ccc(S(=O)(=O)N2CCN(CC)CC2)cc1-c1nc2c(CC)n(Cc3ccccn3)nc2c(=O)[nH]1,inactive,–
CCCCCCCC1CCC(=O)O1 (stereo unspecified),inactive,–
Cc1nc(-c2ccccn2)ncc1C(=O)Nn1cc(C)c2cc(F)ccc21,inactive,–
NC(=O)N(O)[C@@H]1COc2cc(OCc3ccccc3)ccc21,inactive,–
CNC(C)=O,inactive,–
O=C(O)c1cccc(C[C@@H]2COc3ccc(OCc4nc5cc(F)ccc5s4)cc3[C@@H]2O)c1,inactive,–
CCCC(CCC)C(=O)O,inactive,–
COc1cc(C(C)C)c2c(c1)S(=O)(=O)N(COc1cc(=O)n3cccc(OCCN4CCCCC4)c3n1)C2=O,inactive,–
CCCCN1C(=O)[C@@H]([C@H](O)C2CCCCC2)NC(=O)C12CCN(Cc1ccc(Oc3ccc(C(=O)O)cc3)cc1)CC2,–,3.02 µM (active)

# Read-out: Cytochrome P450 (CYP2B6), CYP2B6 (gene 1555)
# Test: LTEA_HepaRG_CYP2B6: Life Technologies and Expression Analysis (LTEA) Assay for Cytochrome P450 (CYP2B6) using HepaRG (AID 2283481)
# Conditions: mRNA level, 48 h; actives raise or lower the signal
# Method in brief: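 Differentiated HepaRG cells, serum-free induction medium, exposed 48 h in duplicate to 8-point half-log concentrations from 100 uM in 0.5% DMSO. CYP2B6 mRNA by qRT-PCR, normalized to ACTB, GAPDH, POLR2A; bidirectional fit versus DMSO.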
Structure (SMILES),outcome,AC50
C[C@]12C=CC(=O)C=C1CC[C@H]1[C@@H]3C[C@@H](O)[C@](O)(C(=O)CO)[C@@]3(C)C[C@H](O)[C@@]12F,inactive,–
O=C(O)c1ccc2c(c1)nc(C(=O)NC1CCN(C3CC3)CC1)n2Cc1cc(-c2ccc(Cl)s2)on1,inactive,–
O=S1(=O)CCCO1,inactive,–
Cn1c(=O)c2[nH]cnc2n(C)c1=O,inactive,–
CC(C)c1nnc2ccc(-c3ocnc3-c3cc(F)ccc3F)cn12,–,0.619 µM (active)
CCCCCOC(C)=O,inactive,–
NC(N)=O,inactive,–
OCC(CO)(CO)CO,inactive,–
CC[C@H](C)C(=O)O[C@H]1C[C@H](O)C=C2C=C[C@H](C)[C@H](CC[C@@H](O)C[C@@H](O)CC(=O)O)[C@H]21,inactive,–
c1ccc2ncccc2c1,–,50 µM (active)
O=C(NO)C1(NS(=O)(=O)c2ccc(Oc3ccc(F)cc3)cc2)CCOCC1,–,11.8 µM (active)
CCCc1ccccc1,inactive,–
CC(C)CC(C)O (stereo unspecified),inactive,–
CCCCC(CC)C(=O)OCCOCCOCCOC(=O)C(CC)CCCC (stereo unspecified),inactive,–
CCCCCCCCCCCCCCCCOS(=O)(=O)O,inactive,–
C[C@@H](Oc1ccc(CNC(=O)c2cccnc2Oc2ccc3c(c2)OCO3)c(F)c1)C(=O)O,inactive,–

Structure (SMILES),outcome,AC50
Cn1cc[nH]c1=S,inactive,–
CCCCCCCC/C=C\CCCCCCCC(=O)OC[C@@H](O)[C@H]1OC[C@H](O)[C@H]1O,inactive,–
c1ccc2c(c1)-c1cccc3c1c-2cc1ccccc13,inactive,–
COc1cc2c(c(OC)c1OC)-c1ccc(OC)c(=O)cc1[C@@H](NC(C)=O)CC2,–,0.0986 µM (active)
Cc1nccn1-c1ccc(Sc2cccc(C3(C(N)=O)CCOCC3)c2)cc1,–,9.76 µM (active)
OC[C@H]1O[C@@](CO)(O[C@H]2O[C@H](CO)[C@@H](O)[C@H](O)[C@H]2O)[C@@H](O)[C@@H]1O,inactive,–
Nc1ccn([C@@H]2O[C@H](CO)[C@@H](O)[C@@H]2O)c(=O)n1,inactive,–
OCCOCCOCCO,inactive,–
CCCOc1ccc(S(=O)(=O)N2CCN(CC)CC2)cc1-c1nc2c(CC)n(Cc3ccccn3)nc2c(=O)[nH]1,–,5.14 µM (active)
Cc1nc(-c2ccccn2)ncc1C(=O)Nn1cc(C)c2cc(F)ccc21,–,0.168 µM (active)
NC(=O)N(O)[C@@H]1COc2cc(OCc3ccccc3)ccc21,–,16.2 µM (active)
CNC(C)=O,inactive,–
O=C(O)c1cccc(C[C@@H]2COc3ccc(OCc4nc5cc(F)ccc5s4)cc3[C@@H]2O)c1,–,92 µM (active)
CCCC(CCC)C(=O)O,inactive,–
COc1cc(C(C)C)c2c(c1)S(=O)(=O)N(COc1cc(=O)n3cccc(OCCN4CCCCC4)c3n1)C2=O,–,22.5 µM (active)
CCCCN1C(=O)[C@@H]([C@H](O)C2CCCCC2)NC(=O)C12CCN(Cc1ccc(Oc3ccc(C(=O)O)cc3)cc1)CC2,–,1.94 µM (active)
